OvCa metastasis = Primary qHTS assay for Inhibitors of ovarian cancer metastasis using an organotypic tumor microenvironment (TME) model | SKOV3ip1-GFP adhesion/invasion on 3D omental model, fluorescence | Potency, µM (top dose mostly 45.8 µM), most hits filed as inhibitors | 46,000 tested, 0.1% active | AID 1963576, 2024; note: nearly all actives have a fitted effect of over 65% in size
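A 3D layer of primary human omental fibroblasts, mesothelial cells, fibronectin and collagen I, grown 48 hr, received SKOV3ip1-GFP cells in serum-free medium plus compounds at 0.36-46 umol/L. After 2 hr RT and 16 hr 37 C, fixed adherent GFP cells were counted; normalized to DMSO and tomatine.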
FH mod = Identification of activators of human fumarate hydratase by quantitative high-throughput screening; Fumarate hydratase, mitochondrial (Homo sapiens), P07954; FH coupled MDH/diaphorase resazurin fluorescence, 15 min; Potency, µM (top dose mostly 79.9 µM), usual class: inhibitors; 54,000 tested, 0.22% active; AID 1347055, 2019; note: the screen sought activators but most active calls are inhibition curves; nearly all actives have a fitted effect of over 45% in size
Target sequence (P07954 whole entry, looked up): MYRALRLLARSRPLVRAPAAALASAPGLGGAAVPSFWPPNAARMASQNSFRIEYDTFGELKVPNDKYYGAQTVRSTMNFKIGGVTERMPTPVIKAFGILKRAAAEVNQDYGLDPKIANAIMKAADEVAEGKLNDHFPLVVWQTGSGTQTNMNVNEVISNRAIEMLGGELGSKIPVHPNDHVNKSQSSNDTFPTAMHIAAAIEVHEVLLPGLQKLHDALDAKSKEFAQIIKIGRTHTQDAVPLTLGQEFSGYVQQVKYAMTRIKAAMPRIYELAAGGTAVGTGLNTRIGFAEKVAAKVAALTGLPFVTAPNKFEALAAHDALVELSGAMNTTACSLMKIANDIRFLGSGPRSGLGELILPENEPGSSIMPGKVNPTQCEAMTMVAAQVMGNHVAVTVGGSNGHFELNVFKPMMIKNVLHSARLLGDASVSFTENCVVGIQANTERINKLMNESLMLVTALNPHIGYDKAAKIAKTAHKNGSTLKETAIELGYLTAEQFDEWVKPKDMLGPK
NTMT1 inhibitor = Primary qHTS for Inhibitors of N-terminal methyltransferase 1 (NTMT1): MTaseGlo Assay | Potency, µM (highest dose often 114 µM), hits mostly inhibitors | 59,000 tested, 2.5% active | NTMT1 MTase-Glo SAH luminescence, purified enzyme | N-terminal Xaa-Pro-Lys N-methyltransferase 1 (Homo sapiens), Q9BV86; note: nearly all actives have a fitted effect of over 65% in size
Target sequence (Q9BV86 whole entry, looked up): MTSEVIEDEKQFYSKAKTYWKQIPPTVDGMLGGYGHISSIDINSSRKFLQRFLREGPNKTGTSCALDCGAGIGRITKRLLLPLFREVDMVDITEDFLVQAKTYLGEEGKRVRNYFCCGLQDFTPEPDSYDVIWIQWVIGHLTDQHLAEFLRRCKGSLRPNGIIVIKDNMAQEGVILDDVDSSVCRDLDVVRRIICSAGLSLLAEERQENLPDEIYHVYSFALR
GPR32 ag = qHTS for Agonists of Human Resolvin D1 Receptor DRV1; CHO-K1 GPR32 beta-arrestin PathHunter luminescence, 90 min; zero percent set by DMSO-only wells; 48,000 tested, 2.5% active; Probable G-protein coupled receptor 32 (Homo sapiens), O75388; activation, % at 76.9 µM;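 active = activation of at least 60% and not above a set upper limit, about 1 call in 100 departs from these limits; inconclusive = activation of 40% to 60%, or above that upper limit; inactive = activation under 40%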
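Luminescent readout of beta-Gal complementation quantifies ligand-induced beta-arrestin association with GPR32 in CHO-K1 cells; 90 min compound incubation at 37 °C, detection 1 h at room temperature.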
Each line names hits and unclear results; the compound was inactive in the other large screens; ! = repeats disagree. Shown are actives, neighbours in structure and some others; about 3.8% of the full set was active somewhere. Unless noted, calls come from the whole dose curve; as a rule, active = well fitted curve in the direction sought with a large enough effect; inconclusive = small, poorly fitted or top-dose-only effect, or another doubt; inactive = no such curve, though single readings can be large; an effect the other way counts as inactive or inconclusive.

O=C(O)CCCCCC(=O)NN=C1CCCC1	none (no result: GPR32 ag)
O=C(CNC(=O)C1CCCCC1)OC(C(=O)c1ccccc1)c1ccccc1 (stereo not drawn)	NTMT1 inhibitor 89µM (no result: OvCa metastasis, FH mod, GPR32 ag)
O=c1cc2nc(-c3ccccc3F)nc(SCc3ccc(Br)cc3)n2[nH]1	FH mod inconclusive, GPR32 ag 108
COc1ccc(CNC(=O)CSc2ncc(S(=O)(=O)c3ccc(Br)cc3)c(=O)[nH]2)cc1	none
COc1cccc(CNC(=O)Cn2c(SCC(=O)Nc3ccc(C)c(C)c3)nc3ccccc32)c1	NTMT1 inhibitor inconclusive, GPR32 ag 113
CCOc1ccc(C(=O)Nc2ccc3nc(SCc4ccccc4)sc3c2)cc1	GPR32 ag 63
COc1cccc(CNC(=O)Cn2nc(-c3ccc(C)cc3)ccc2=O)c1	none
Cc1cccc(NC(=O)c2cc(S(=O)(=O)N3CCc4ccccc43)ccc2F)c1C	none
Cc1nc2c(c(C)nn2C(C)(C)C)c(C)c1CCC(=O)Nc1ccc(F)cc1	GPR32 ag 74
O=C(Cn1c2ncccc2c(=O)n1-c1ccccc1)NCc1ccccc1	none
CC(C)OCCCNc1ncnc2sc3c(c12)CCCC3	NTMT1 inhibitor 50µM, GPR32 ag 104
COc1ccc(N(Cc2cccs2)C(=O)c2ccccc2C)cc1	none
CCOC(=O)CSc1nc2ccc(NC(=O)c3ccccc3)cc2s1	FH mod inconclusive, GPR32 ag 82
COc1cc2c(Oc3ccc(NC(=O)C4(C(=O)Nc5ccc(F)cc5)CC4)cc3F)ccnc2cc1OCCCN1CCOCC1	OvCa metastasis inconclusive, FH mod inconclusive (no result: GPR32 ag)
CCOc1ccc(C(=O)c2cn(CC(=O)Nc3cc(OC)cc(OC)c3)c3ccc(F)cc3c2=O)cc1	NTMT1 inhibitor 79µM
Cc1ccc(S(=O)(=O)c2cn(Cc3cccc(C)c3)c3cc4c(cc3c2=O)OCO4)cc1	FH mod inconclusive
Cc1ccc(OCC(=O)Nc2ccc(S(=O)(=O)Nc3cc(C)on3)cc2)c(Br)c1	FH mod inconclusive, GPR32 ag inconclusive
COc1ccc(C)cc1NC(=O)c1ccc2c(c1)CCN2S(=O)(=O)c1ccc(Cl)cc1	none
COc1cccc(CNC(=O)Cn2nc(-c3ccc(Cl)cc3)ccc2=O)c1	GPR32 ag 76
O=C(Nc1nnc(SCc2cc(=O)c3ccccc3[nH]2)s1)c1ccccc1	none
CCc1ccc(NC(=O)Cn2nc3c4ccccc4n(Cc4ccccc4)cc-3c2=O)cc1	GPR32 ag 84
C[C@]1(OC(=O)/C=C/c2ccccc2)C[C@H](O)[C@]2(O)C=CO[C@@H](O[C@@H]3O[C@H](CO)[C@@H](O)[C@H](O)[C@H]3O)C12 (stereo partly drawn)	none (no result: OvCa metastasis, GPR32 ag)
COc1ccc(CNc2oc(COc3cccc(C)c3)nc2C#N)cc1	FH mod inconclusive
Cc1cc(C)cc(NC(=O)CSc2oc(-c3ccco3)nc2S(=O)(=O)c2ccc(Cl)cc2)c1	none
COc1cccc(NC(=O)CSc2nccn2Cc2ccc3c(c2)OCO3)c1	GPR32 ag 75
CC(NC(=O)c1cc2sccc2n1Cc1ccc(F)cc1)c1ccccc1 (stereo not drawn)	GPR32 ag 100
CNC(=O)c1c(-c2ccc(F)cc2)oc2cc(N(CCO)S(C)(=O)=O)c(C3CC3)cc12	none (no result: GPR32 ag)
Cc1cccc(Nc2nc(-c3ccccc3)nc3ccccc23)c1	OvCa metastasis inconclusive, FH mod inconclusive, GPR32 ag 110
Cc1ccc(-c2nc3ccccn3c2Nc2ccc3c(c2)OCO3)o1	FH mod inconclusive, NTMT1 inhibitor 16µM
C#CCOc1ccc(-c2no[n+]([O-])c2C#N)cc1	none (no result: OvCa metastasis, FH mod, GPR32 ag)
CN(CC[C@@H](Oc1ccc(C(F)(F)F)cc1)c1ccccc1)CC(=O)O	none (no result: OvCa metastasis, NTMT1 inhibitor)
CCc1nn2c(=O)cc(COC(=O)c3cccc(NC(=O)c4ccccc4Cl)c3)nc2s1	none
Cc1cc(C)cc(C(=O)Nc2ccc(-c3cn4cccnc4n3)cc2)c1	OvCa metastasis inconclusive, NTMT1 inhibitor inconclusive, GPR32 ag 103
Cn1cnc2c1c(=O)[nH]c(=O)n2C	none
O=C1Cc2cc(S(=O)(=O)N3CCN(c4ccc(Br)cc4)CC3)ccc2N1	none (no result: OvCa metastasis, FH mod, GPR32 ag)
CCOc1ccccc1NC(=O)CSc1nc2ccccc2nc1Cc1ccc(C)cc1	FH mod inconclusive, GPR32 ag 71
Clc1ccc(CN2CCN(c3ncnc4sc5c(c34)CCCC5)CC2)cc1Cl	GPR32 ag inconclusive
CCN(CC)C(=S)SSC(=S)N(CC)CC	OvCa metastasis inconclusive, FH mod inconclusive, NTMT1 inhibitor 3.5µM!, GPR32 ag 92!
CCc1ccc(-c2cc3c(N4CCN(c5ccccc5)CC4)nccn3n2)cc1	NTMT1 inhibitor 79µM
Clc1ccc2ncc(-c3cccc(NC4CCNC4)n3)n2c1 (stereo not drawn)	NTMT1 inhibitor inconclusive (no result: OvCa metastasis, GPR32 ag)
Oc1ccc(NCc2ccccc2OCc2ccccc2F)cc1	OvCa metastasis inconclusive, FH mod inconclusive, NTMT1 inhibitor inconclusive
Cc1cc(OCC(=O)N2CCC(c3nc4ccccc4s3)CC2)ccc1Cl	FH mod inconclusive, GPR32 ag 78
CCOc1cccc(-c2nc3ccccc3c(=O)o2)c1	GPR32 ag 80
O=C(CSc1nnc2[nH]c(=O)cc(-c3ccccc3)n12)Nc1ccc(F)cc1F	none
N#CC1=C2SCN(C3CCCCC3)CN2C(=O)CC1c1ccc(Cl)cc1 (stereo not drawn)	NTMT1 inhibitor 25µM
Cc1ccc(S(=O)(=O)N(CC(O)Cn2c3ccccc3c3ccccc32)c2cccc(C(=O)N(C)C)c2)cc1 (stereo not drawn)	FH mod inconclusive
CCc1ccccc1N1CC(c2nc3ccccc3n2CCOc2ccc(Cl)c(C)c2)CC1=O (stereo not drawn)	FH mod inconclusive, GPR32 ag 77
C[C@H](Oc1cc(-n2cnc3ccc(CN4CCN(C)CC4)cc32)sc1C(N)=O)c1ccccc1C(F)(F)F	NTMT1 inhibitor 25µM (no result: OvCa metastasis, GPR32 ag)
CS(=O)(=O)Nc1ccc(-c2nc3ccccc3s2)cc1	GPR32 ag 100
Cc1ccc(C(=O)Nc2nnc(SCc3cc(=O)c4c(C)ccc(C)c4[nH]3)s2)cc1	GPR32 ag 71
Cc1ccnc2c1NC(=O)c1cccnc1N2C1CC1	none
CCOC(=O)CSc1nc2ccc(NC(=O)c3ccc(F)cc3)cc2s1	none
Cc1c(Cl)ccc2sc(N3CCN(C(=O)c4ccco4)CC3)nc12	GPR32 ag 85
O=C1Nc2ccccc2/C1=C\c1ccc([N+](=O)[O-])cc1	none (no result: OvCa metastasis, FH mod, GPR32 ag)
CCS(=O)(=O)c1ncc(Cl)c(C(=O)N(Cc2ccccc2)c2ccc(OC)cc2)n1	OvCa metastasis inconclusive
CCc1ccccc1NC(=O)c1c(NC(=O)c2ccccc2)sc2c1CCCC2	none
COc1cc2c(=O)n(CCC(=O)NCC3CCCO3)c(=O)n(CC(=O)Nc3c(C)cccc3C)c2cc1OC (stereo not drawn)	NTMT1 inhibitor inconclusive
Cc1cccc(NC(=O)Nc2cccs2)c1C	none
COc1ccc(-n2cc(-c3ccccc3)c3c(SC(C)C(C)=O)ncnc32)cc1 (stereo not drawn)	GPR32 ag 99
